Measurements as given in paper PMC5540273 (PLoS ONE, 2017).

Legend:
Conditions in all cases: concentration: 1 μM, replicates: in singlicate; n = 1
STK36 = test system: STK36
STK39 = test system: STK39
SYK = test system: SYK
SgK110 = test system: SgK110
TAK1 = test system: T1, TAK1
T1 construct: gene MAP3K7

TAOK1 = test system: TAOK1
TAOK2 = test system: TAOK2
TAOK3 = test system: TAOK3
TBK1 = test system: TBK1
TEC = test system: TEC
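Note: KINOMEscan kinase panel screen.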

Row | Structure (SMILES) | %Inh (STK36) [%] | %Inh (STK39) [%] | %Inh (SYK) [%] | %Inh (SgK110) [%] | %Inh (TAK1) [%] | %Inh (TAOK1) [%] | %Inh (TAOK2) [%] | %Inh (TAOK3) [%] | %Inh (TBK1) [%] | %Inh (TEC) [%]
1 | Nc1ncnc2c1nc(-c1ccccc1)n2-c1ccccc1 [SKF-97293] | 7 | 0 | 6 | 0 | 35 | 38 | 6 | 25 | 24 | 8
2 | Cl.Cl.NCC(C(=O)Nc1cc(Br)c(-c2ccnc3[nH]ccc23)s1)c1ccccc1 (stereo not shown) [GSK1269851] | 0 | 44 | 7 | 0 | 0 | 0 | 0 | 0 | 7 | 11
3 | c1ccc(-c2n[nH]cc2Nc2ccnc3ccccc23)nc1 [GW694077] | 0 | 8 | 16 | 0 | 91.6 | 66 | 21 | 10 | 0 | 0
4 | O=C(Nc1cccc(-c2nn3ccccc3c2-c2ccnc(Nc3cccc(C(F)(F)F)c3)n2)c1)c1c(F)cccc1F [GSK292658] | 97.8 | 0 | 37 | 68 | 0 | 27 | 3 | 30 | 8 | 83
5 | CCS(=O)(=O)c1ccc(OC)c(Nc2nccc(-c3c(-c4cccc(NC(=O)c5c(F)cccc5F)c4)nn4ncccc34)n2)c1 [GSK326180] | 99.7 | 16 | 4 | 0 | 0 | 0 | 0 | 0 | 21 | 4
6 | FC(F)(F)c1ccc(/C=C/c2cncnc2Nc2ccc3[nH]c(Cc4ccccc4)nc3c2)cc1 [GW709199] | 0 | 0 | 10 | 9 | 0 | 0 | 0 | 0 | 36 | 14
7 | COc1cc2c(cc1OCCN1CCNCC1)ncc1c3ccc(C#N)cc3[nH]c21 | 6 | 33 | 0 | 0 | 95.1 | 0 | 4 | 2 | 81 | 0
8 | CSc1cccc2c(-c3ccncn3)c(-c3ccc(F)cc3)nn12 [GW514786] | 38 | 10 | 42 | 0 | 9 | 0 | 0 | 0 | 8 | 0
9 | C[C@@H]1CC[C@@H](C(=O)Nc2ccccc2)CN1c1cc(-c2ccc3c(N)n[nH]c3c2)nc(N)n1 [GSK2286062] | 0 | 0 | 30 | 0 | 0 | 0 | 0 | 10 | 17 | 0
10 | Cc1ccc(C)c(NC(=O)NC2CCN(c3ccnc(Nc4ccc(F)cc4)n3)C2)c1 (stereo not shown) [GSK1379720] | 5 | 10 | 16 | 11 | 0 | 0 | 0 | 0 | 0 | 2
11 | CCn1c(-c2nonc2N)nc2c(C#CC(C)(C)O)ncc(OCCCCN)c21.O=C(O)C(F)(F)F.O=C(O)C(F)(F)F [GSK507274] | 0 | 11 | 4 | 0 | 0 | 40 | 8 | 0 | 31 | 0
12 | O=C(Nc1cccc(-c2nn3ccccc3c2-c2ccnc(Nc3cccc(F)c3)n2)c1)c1c(F)ccc(F)c1Cl [GSK357952] | 99.3 | 35 | 16 | 0 | 0 | 33 | 0 | 34 | 3 | 60
13 | COc1cc(Nc2nccc(-c3c(-c4cccc(NC(=O)c5c(F)cccc5F)c4)nn4ncccc34)n2)cc(OC)c1OC [GSK327238] | 100 | 13 | 74 | 69 | 15 | 58 | 39 | 63 | 12 | 95.2
14 | Nc1ncc(-c2cccnc2)c2scc(-c3ccc4c(c3)CCN4C(=O)Cc3ccccc3)c12 [GSK683281] | 87 | 4 | 34 | 1 | 7 | 0 | 4 | 0 | 14 | 17
15 | COc1cc(Nc2nccc(-c3c(-c4cccc(NC(=O)c5c(F)cccc5F)c4)nn4ccccc34)n2)cc(OC)c1OC [GSK323521] | 19 | 8 | 28 | 0 | 28 | 0 | 0 | 0 | 3 | 21
16 | CC(=O)Nc1nc2cnc(Nc3cc(NC(=O)c4cccc(C5(C#N)CC5)c4Cl)ccc3C)nc2s1 | 0 | 0 | 5 | 19 | 3 | 0 | 0 | 0 | 0 | 0
17 | COc1ccc(CNC(=O)NC2CCN(c3ccnc(Nc4ccc(F)cc4)n3)CC2)cc1 [GSK1379788] | 0 | 0 | 21 | 0 | 0 | 0 | 0 | 0 | 2 | 0
18 | Clc1ccc(-c2nn3ncccc3c2-c2ccnc(Nc3ccc4c(c3)OCCO4)n2)cc1 [GW829116] | 79 | 0 | 0 | 11 | 0 | 0 | 19 | 0 | 19 | 0
19 | Nc1ncc(-c2ccc3nccc(-c4ccncc4)c3c2)cc1S(=O)(=O)N1CCOCC1 [GSK1627798] | 0 | 0 | 12 | 0 | 0 | 0 | 0 | 0 | 10 | 9
20 | Cl.Cl.NCC(NC(=O)c1cc(-c2ccccc2)c(-c2ccnc3[nH]ccc23)s1)c1ccccc1 (stereo not shown) [GSK1321561] | 29 | 8 | 5 | 0 | 35 | 4 | 0 | 0 | 24 | 11
21 | Cl.Cl.NCC(NCc1ccc(-c2ccnc3[nH]ccc23)s1)c1ccccc1 (stereo not shown) [GSK1321565] | 0 | 5 | 23 | 8 | 44 | 26 | 0 | 0 | 8 | 0
22 | COc1cccc(C2=C(Nc3ccc(Cl)c(C(=O)O)c3)C(=O)NC2=O)c1 [SB-390769] | 0 | 13 | 34 | 57 | 0 | 100 | 100 | 100 | 100 | 0
